# Experimental data reported in article PMC8384837, “Expanding the binding specificity for RNA recognition by a PUF domain”.
# Positions count from the first letter of the chain named.
# What was measured:
# Test in all cases: yeast three-hybrid, YBZ-1, SC-Leu-His + 0.5 mM 3-AT, 4 days
# Details in all cases: tags: N-Gal4 AD-HA kept; label: inside an RPR1-promoter hybrid RNA with tandem MS2 sites; ssRNA
# PUM1 PUF domain R6-CHC = biological target: T1, PUM1 PUF domain R6-CHC (Homo sapiens, UniProt Q14671 828-1176, N1043C;Y1044H;Q1047C)
# T1 sequence: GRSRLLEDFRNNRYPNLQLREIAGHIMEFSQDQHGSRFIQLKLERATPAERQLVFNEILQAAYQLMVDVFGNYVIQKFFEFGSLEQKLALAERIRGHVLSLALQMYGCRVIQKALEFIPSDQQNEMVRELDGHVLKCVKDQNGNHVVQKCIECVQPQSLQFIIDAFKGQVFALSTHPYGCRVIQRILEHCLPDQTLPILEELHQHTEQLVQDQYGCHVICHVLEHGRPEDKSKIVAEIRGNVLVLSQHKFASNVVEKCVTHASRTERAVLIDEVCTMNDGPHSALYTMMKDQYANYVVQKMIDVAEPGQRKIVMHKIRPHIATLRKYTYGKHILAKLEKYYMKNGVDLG
# How it was run: (§1)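 Pumilio-1 PUF domain libraries, randomized (NNK) at the three base-contacting residues of each repeat, were co-expressed with matching RNA elements from a centromeric plasmid in strain YBZ-1 (LexA–MS2 coat fusion, HIS3 reporter). Transformants were plated on SC-Leu (input) and SC-Leu-His + 0.5 mM 3-AT (selection) for four days, and repeat regions were PCR-amplified and Illumina-sequenced. The interaction score is the log2 change in variant frequency from input to selection, with pseudocount 1 where absent.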
# PUM1 PUF domain R8-KWA = PUM1 PUF domain R8-KWA (Homo sapiens, UniProt Q14671 828-1176, N1122K;Y1123W;Q1126A)
# How it was run: as §1
# PUM1 PUF domain R7-RRI = PUM1 PUF domain R7-RRI (Homo sapiens, UniProt Q14671 828-1176, S1079R;N1080R;E1083I)
# How it was run: as §1
# PUM1 PUF domain R6-CYI = biological target: T2, PUM1 PUF domain R6-CYI (Homo sapiens, UniProt Q14671 828-1176, N1043C;Q1047I)
# T2 sequence: T1 sequence with H217Y, C220I
# How it was run: as §1
# PUM1 PUF domain R5-QLR = PUM1 PUF domain R5-QLR (Homo sapiens, UniProt Q14671 828-1176, C1007Q;R1008L;Q1011R)
# How it was run: as §1
# PUM1 PUF domain R3-DAK = PUM1 PUF domain R3-DAK (Homo sapiens, UniProt Q14671 828-1176, C935D;R936A;Q939K)
# How it was run: as §1
# PUM1 PUF domain R2-AFW = PUM1 PUF domain R2-AFW (Homo sapiens, UniProt Q14671 828-1176, N899A;Y900F;Q903W)
# How it was run: as §1
sequence,measurement,setting,value
GGCUAGAACUAGUGGAUCCCCCGGCGCCCGGCGGCUCGAGCCCGGGUAAGUGUAAAUAGUCUGCAUGCCGCCGGGCGCCAUGCCUGCAGGUCGACUCUAGAAAACAUG,binding signal,PUM1 PUF domain R6-CHC,3.57 log2 enrichment (interaction score)
same,binding signal,PUM1 PUF domain R8-KWA,2.67 log2 enrichment (interaction score)
GGCUAGAACUAGUGGAUCCCCCGGCGCCCGGCGGCUCGAGCCCGGGUAAGUCUAAAUAGUCUGCAUGCCGCCGGGCGCCAUGCCUGCAGGUCGACUCUAGAAAACAUG,binding signal,PUM1 PUF domain R7-RRI,5.69 log2 enrichment (interaction score)
GGCUAGAACUAGUGGAUCCCCCGGCGCCCGGCGGCUCGAGCCCGGGUAAGUGAAAAUAGUCUGCAUGCCGCCGGGCGCCAUGCCUGCAGGUCGACUCUAGAAAACAUG,binding signal,PUM1 PUF domain R6-CYI,5.81 log2 enrichment (interaction score)
GGCUAGAACUAGUGGAUCCCCCGGCGCCCGGCGGCUCGAGCCCGGGUAAGUGUUAAUAGUCUGCAUGCCGCCGGGCGCCAUGCCUGCAGGUCGACUCUAGAAAACAUG,binding signal,PUM1 PUF domain R5-QLR,0.88 log2 enrichment (interaction score)
GGCUAGAACUAGUGGAUCCCCCGGCGCCCGGCGGCUCGAGCCCGGGUAAGUGUCAAUAGUCUGCAUGCCGCCGGGCGCCAUGCCUGCAGGUCGACUCUAGAAAACAUG,binding signal,PUM1 PUF domain R5-QLR,6.43 log2 enrichment (interaction score)
GGCUAGAACUAGUGGAUCCCCCGGCGCCCGGCGGCUCGAGCCCGGGUAAGUGUAAUUAGUCUGCAUGCCGCCGGGCGCCAUGCCUGCAGGUCGACUCUAGAAAACAUG,binding signal,PUM1 PUF domain R3-DAK,3.6 log2 enrichment (interaction score)
GGCUAGAACUAGUGGAUCCCCCGGCGCCCGGCGGCUCGAGCCCGGGUAAGUGUAAAAAGUCUGCAUGCCGCCGGGCGCCAUGCCUGCAGGUCGACUCUAGAAAACAUG,binding signal,PUM1 PUF domain R2-AFW,4.3 log2 enrichment (interaction score)
GGCUAGAACUAGUGGAUCCCCCGGCGCCCGGCGGCUCGAGCCCGGGUAAGUGUAAAGAGUCUGCAUGCCGCCGGGCGCCAUGCCUGCAGGUCGACUCUAGAAAACAUG,binding signal,PUM1 PUF domain R2-AFW,1.14 log2 enrichment (interaction score)
